# Measured values from the supplement of paper PMC6555819.
# How the values were obtained:
# Test in all cases: PBM binding z-score (relative to random genomic background probes); higher = stronger binding; sequences stand for … in GC…GCGATTGACAGCGTAGAATGAAGG
# [1] = tested on: FXR:RXRa (NR concentration 270 nM, RXRa partner concentration 90 nM)
# How it was run: (§1)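 Binding buffer was PBS pH 7.4 with 2% milk, 0.02% Triton X-100, 1 mM DTT, 0.2 mg/mL BSA and 0.4 mg/ml salmon testes DNA. In it, ligand-free nuclear receptor dimers were incubated 1 h on custom Agilent 4×180K protein-binding microarrays carrying double-stranded probes. Antibodies against each partner (one per run) detected binding, and z-scores were calculated against random background probes after regression normalization of scanned fluorescence.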
# [2] = tested on: LXRa:RXRa (NR concentration 270 nM, RXRa partner concentration 90 nM)
# How it was run: as §1
# [3] = tested on: LXRa homodimer (NR concentration 270 nM)
# How it was run: as §1
# [4] = tested on: LXRb:RXRa (NR concentration 270 nM, RXRa partner concentration 90 nM)
# How it was run: as §1
# [5] = tested on: LXRb homodimer (NR concentration 270 nM)
# How it was run: as §1
# [6] = tested on: PPARa:RXRa (NR concentration 270 nM, RXRa partner concentration 90 nM)
# How it was run: as §1
# [7] = tested on: PPARg:RXRa (NR concentration 180 nM, RXRa partner concentration 90 nM)
# How it was run: as §1
# [8] = tested on: PPARg:RXRa 270nM:90nM, anti-RXR (NR concentration 270 nM, RXRa partner concentration 90 nM)
# How it was run: as §1
# [9] = tested on: PPARg:RXRa 30nM:10nM, anti-RXR (NR concentration 30 nM, RXRa partner concentration 10 nM)
# How it was run: as §1
# [10] = tested on: PPARg:RXRa 90nM:30nM, anti-RXR (NR concentration 90 nM, RXRa partner concentration 30 nM)
# How it was run: as §1
# [11] = tested on: PPARg:RXRa DBDmut IVT, anti-RXR (DBD mutation: RXRa K156A/R161A, NR concentration 270 nM, RXRa partner concentration 90 nM)
# How it was run: as §1
# [12] = tested on: PPARg:RXRa IVT, anti-PPARg (NR concentration 270 nM, RXRa partner concentration 90 nM)
# How it was run: as §1
# [13] = tested on: PPARg DBDmut:RXRa IVT, anti-PPARg (DBD mutation: PPARg1 K132A/R137A, NR concentration 270 nM, RXRa partner concentration 90 nM)
# How it was run: as §1
# [14] = tested on: PPARg DBDmut IVT, anti-PPARg (DBD mutation: PPARg1 K132A/R137A, NR concentration 270 nM)
# How it was run: as §1
# [15] = tested on: PPARg homodimer (NR concentration 180 nM)
# How it was run: as §1
# [16] = tested on: PXR:RXRa (NR concentration 270 nM, RXRa partner concentration 90 nM)
# How it was run: as §1
# [17] = tested on: PXR homodimer (NR concentration 270 nM)
# How it was run: as §1
# [18] = tested on: RARa:RXR (NR concentration 270 nM, RXRa partner concentration 90 nM)
# How it was run: as §1
# [19] = tested on: RARa homodimer (NR concentration 270 nM)
# How it was run: as §1
# [20] = tested on: RARb:RXRa (NR concentration 270 nM, RXRa partner concentration 90 nM)
# How it was run: as §1
Sequence,PBM binding z-score [1],PBM binding z-score [2],PBM binding z-score [3],PBM binding z-score [4],PBM binding z-score [5],PBM binding z-score [6],PBM binding z-score [7],PBM binding z-score [8],PBM binding z-score [9],PBM binding z-score [10],PBM binding z-score [11],PBM binding z-score [12],PBM binding z-score [13],PBM binding z-score [14],PBM binding z-score [15],PBM binding z-score [16],PBM binding z-score [17],PBM binding z-score [18],PBM binding z-score [19],PBM binding z-score [20]
GCTGCTAGGTCAGGTTCGTCAGCTAACGGGTACG,1.58,0.945,-0.287,0.33,-0.46,1.6,0.685,1.21,-0.222,0.283,3.23,2.23,-0.735,-0.897,0.459,0.538,-0.243,0.887,-0.894,3.17
TCTGCTAGGTCAGATGGTCAGCTAACGAGCTGCC,1.36,0.977,-0.468,0.356,-0.258,1.86,1.57,2.53,1.8,2.34,2.66,2.86,0.906,-0.32,0.276,0.315,-0.95,1.22,-1.27,3.32
TCATATAGGAAAAGGTGAAAGTCGAACGATATGA,1.2,1.15,-0.161,1.4,-0.24,2.46,1.45,3.09,4.54,4.05,1.88,1.52,1.28,0.696,0.985,0.902,-0.139,1.54,0.581,1.93
ATATGTAGGTTAAGGGTCATTCGGGTTGGTTCGC,5.36,4.83,3.47,4.62,1.81,6.53,12.2,10.3,11.7,12.2,7.7,8.1,6.59,4.92,8.66,6.02,3.75,6.67,3.12,3.43
CAAACTCGGTCACGAAAGGTCAAAGTCGAATGAC,6.39,7.32,7.74,6.5,2.6,5.95,6.08,5.84,2.68,5.51,5.23,5.86,1.31,0.821,7.09,6.39,2.67,6.96,4.39,5.02
GCTTACGGGTCAAGGGTTATAGCATGAATAGAAT,7,4.33,-0.0628,4.68,0.59,6.34,9.43,7.41,6.16,8.05,3.76,5.31,1.91,1.82,3.12,4.69,0.12,7.06,0.958,4.27
CGAACTAGGTCAGAACACGACAGTGAAGGATGAT,1.16,0.462,-0.145,0.53,-0.0845,3.26,5.4,4.53,1.68,3.56,7.06,7.2,1.44,1.71,1.06,0.221,0.0475,0.721,0.743,2.84
CTCGGAAGGTCGTGCTCAGGTGAGTATACCAAAC,1.88,1.55,-0.00824,1.29,-0.534,2.79,0.376,1.25,0.069,0.755,0.012,0.881,-0.0386,-0.266,0.944,1.55,-0.228,2.36,-0.507,2.5
TCTATTAGTTGAAGGGCAAGCGACGAGTCCGTTT,0.609,1.02,0.0576,0.863,0.193,1.04,0.0198,2.29,3.57,2.98,2.2,0.635,0.42,0.671,0.728,0.841,0.859,0.478,0.687,1.53
ATATGTAGGTTATCGGGTCATTCAGTTTGCGCAT,2.98,3.41,2.11,3.16,1.34,4.62,6.73,6.32,3.96,5.64,7.56,7.99,3.73,2.54,2.67,3.75,7.33,3.54,1.75,2.56
GCTAGCAGGCCATTTGGATCACTCAATGACGGGC,-0.129,-0.387,-0.841,-0.881,-0.721,-0.45,0.511,-0.386,-0.566,-0.739,0.765,0.13,-0.26,-0.878,-0.828,-0.802,-0.249,-0.562,-0.338,0.151
ATGTGTAGGTTAAGGGTCATTCAGGTTGGTTCGC,5.28,4.85,3.49,4.71,2.56,5.72,9.4,8.54,9.74,9.9,3.87,5.47,1.46,1.87,4.52,5.44,4.53,6.37,3.77,3.91
CGTCCATGGTCAAAGGTCAGTGAAGAGATGACGG,3.85,3.63,0.607,3.29,0.097,4.92,7.27,7.01,5.64,7.4,0.409,3.55,0.423,0.425,6.15,4.15,0.407,5.38,0.504,4.41
AGAACGAGGGCACGCTGAGTTGATAACAGAGTAG,0.997,0.505,-0.474,0.399,-0.662,2.29,2.11,1.82,0.679,1.14,4.19,3.68,0.246,0.187,0.159,1.33,0.018,0.895,-0.194,2.4
GTACAAAGGTGAATAGGTCGTTGATGAGTAGGCG,2.27,2.19,0.326,1.78,-0.0357,4.09,4.55,4.78,2.17,4.03,2.92,4.14,1.72,0.526,2.64,2.15,0.501,3.42,1.23,3.49
ATCTCTAGGTAAAAGTTGAGTGAATCCCGAGGAT,0.0929,0.162,0.126,-0.0605,0.531,2.84,4.94,6.21,5.21,6.22,2.05,2.5,1.01,1.53,0.688,0.0685,0.147,0.3,0.494,0.471
AATACAGGGTCAGCGTAGGCCAGAGTACGCACAG,5.67,4.35,0.74,2.92,0.652,4.74,4.5,3.96,0.97,2.52,1.94,3.32,1.54,1.65,1.81,3.51,0.39,3.85,0.496,4.15
CATATAGGGTCAGCTAGGCCAGAGTAGGGACGGC,4.43,3.32,-0.142,2.24,0.223,4.44,3.29,3.31,0.812,2.26,2.06,2.63,1.01,0.805,1.9,2.17,-0.332,3.31,0.466,3.96
